mcGAS lum – blocks mouse cGAS activity; inhibition, % at 12.5 µM; AID 1259399; recombinant cGAS, Kinase-Glo ATP depletion luminescence; actives 0.15% (n = 160,000)
hcGAS lum – inhibitors of human cGAS; Q8N884; recombinant h-cGAS, ATP depletion, Kinase-Glo luminescence; inhibition, % at 12.5 µM; actives 0.081% (n = 290,000); AID 1259398
Target sequence (Q8N884 whole entry, looked up): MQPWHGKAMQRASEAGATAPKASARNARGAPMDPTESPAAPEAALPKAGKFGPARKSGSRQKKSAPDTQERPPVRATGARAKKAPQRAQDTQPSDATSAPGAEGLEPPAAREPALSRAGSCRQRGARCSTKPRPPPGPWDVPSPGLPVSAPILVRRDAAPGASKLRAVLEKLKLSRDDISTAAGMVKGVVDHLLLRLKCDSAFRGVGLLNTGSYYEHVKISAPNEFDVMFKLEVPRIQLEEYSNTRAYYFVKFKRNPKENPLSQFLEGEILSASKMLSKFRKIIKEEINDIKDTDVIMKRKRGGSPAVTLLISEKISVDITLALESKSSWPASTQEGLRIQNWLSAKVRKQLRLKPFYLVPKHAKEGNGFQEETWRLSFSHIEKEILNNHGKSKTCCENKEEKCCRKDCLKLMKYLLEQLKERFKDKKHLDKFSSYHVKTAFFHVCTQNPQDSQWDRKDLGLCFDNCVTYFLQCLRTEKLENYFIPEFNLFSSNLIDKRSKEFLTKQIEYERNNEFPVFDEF
NPYLR7 agonist – activates Aedes aegypti NPYLR7 receptor; HEK293T NPYLR7/Galpha15, GCaMP6s calcium fluorescence; AID 1259423; activation, % at 10 µM; actives 0.15% (n = 270,000); in the data active means activation above about 40%
Each line names hits and unclear results; the compound was inactive in the other large screens; ! = repeats disagree. Most compounds without a hit are left out; they make up all but 0.3% or so of the library. Unless noted, no stated cut-off is given here; in the data, active means inhibition above about 40%; inactive means the rest.

COc1cc(C=C2N=C(c3ccc4c(c3)OCO4)OC2=O)cc2c1OCCO2	NPYLR7 agonist 97 (no result: mcGAS lum)
CSc1nnc2c(n1)OC(c1ccc(Br)s1)Nc1ccccc1-2 (centres undefined)	none
CCCNC(=O)c1nnn(-c2ccccc2)c1C	none
S=C(NCc1ccco1)NC1CCSc2ccccc21 (centres undefined)	none (no result: mcGAS lum)
COC(=O)C(C)Sc1nc2sc3c(c2c(=O)n1C)CCC3 (centres undefined)	NPYLR7 agonist 51.1 (no result: mcGAS lum)
Cc1ccn2c(NCc3ccccc3)c(-c3cccc(OS(=O)(=O)c4ccccc4)c3)nc2c1	none
C=CCn1c(C)c(C)n2c3c(=O)n(CCOCC)c(=O)n(C)c3nc12	none (no result: mcGAS lum)
COc1ccccc1C1c2cccn2CCCN1Cc1ccccc1[N+](=O)[O-] (centres undefined)	hcGAS lum 81.0
Cc1[nH]nc2c1C(C1CCCCC1)C(C#N)C(=N)O2 (centres undefined)	none
C[n+]1ccc(C=CC(=O)c2ccc3cccc4c3c2CC4)cc1	mcGAS lum 61.1
CCN(CC)CC[n+]1c(C)cc(C=C2Sc3ccccc3N2C)cc1C	NPYLR7 agonist 44.2 (no result: mcGAS lum)
COc1cc(O)c2c(=O)c(O)c(-c3ccc(O)c(O)c3)oc2c1	none (no result: mcGAS lum)
Cc1nnsc1C(=O)N1CCC(CCC(=O)Nc2ccc3c(c2)OCCO3)CC1	none (no result: mcGAS lum)
CC(=O)N1CCC(C(=O)NC(c2ccc(F)cc2)c2nccn2C)CC1 (centres undefined)	none
COc1ccc(C)cc1NC(=O)Cn1cnc2cc(Cl)ccc2c1=O	none (no result: mcGAS lum)
CC1(C(=O)NS(=O)(=O)Cc2cccc(Cl)c2)CCN1C(=O)Cc1ccsc1 (centres undefined)	none (no result: mcGAS lum)
O=c1[nH]c2ccc(S(=O)(=O)Nc3ccccc3Oc3ccccc3Cl)cc2o1	none (no result: mcGAS lum)
CCOC(=O)c1sc(NC(=O)CSc2nnc(C)s2)c(C(=O)OCC)c1C	mcGAS lum 61
Cc1ccc(NC(=O)N(CC(=O)N(Cc2ccc(F)cc2)Cc2ccc(C)o2)CC2CCCO2)c(C)c1 (centres undefined)	hcGAS lum 89
Nc1ncnc2c1ncn2[C@@H]1O[C@H](CO)[C@H](O)C1O (some centres undefined)	NPYLR7 agonist 96
C=CCSc1nnc(NC(=O)c2ccccc2Cl)s1	none (no result: NPYLR7 agonist)
O=C(CCn1c(Cc2c(Cl)cccc2Cl)nc2ccccc21)NCCN1CCCC1	hcGAS lum 46 (no result: NPYLR7 agonist)
CS(=O)(=O)/C(C#N)=C/c1cnc2ccc(Br)cn12	hcGAS lum 88.5
O=C(c1nn2c(C(F)(F)F)cc(-c3ccccc3)nc2c1Br)N1CCN(Cc2ccccc2)CC1	none
O=c1[nH]c(=S)[nH]c2c1C(c1cccc([N+](=O)[O-])c1)c1c([nH]c(=S)[nH]c1=O)O2	mcGAS lum 55
FC(F)(F)c1nc2ccccc2[nH]1	none
CCCCS(=O)(=O)NC1CCCC(C(=O)NC2CC2)C1 (centres undefined)	none
Cc1ccc(-c2nc3nc(N)n(C)c(=O)c3[nH]c2=O)cc1	NPYLR7 agonist 136
COc1cc(C(=O)C=Cc2cccc(O)c2)ccc1O	mcGAS lum 40.7
Cc1ccc2oc(-c3ccc(N)cc3)nc2c1	none
O=C1c2ccccc2NC(c2cc3ccccc3nc2Cl)N1CCCN1CCOCC1 (centres undefined)	none
COc1ccc(CNC(C)C(=O)Nc2ccc(C)cc2)c(F)c1F (centres undefined)	none (no result: mcGAS lum)
CCCCCCCCCCCCCCCC(=O)NCCO	none
O=C(CSc1ccccc1)N1CCCN(c2nc(Cc3ccc(F)cc3)ns2)CC1	none
CC1NCCN(c2ccc3c(c2)OCO3)C1=O (centres undefined)	none (no result: mcGAS lum)
O=C(CSc1nc(=O)n(CCCO)c2c1CCC2)Nc1cccc(F)c1	none
Cc1ccc(S(=O)(=O)N2CCN(C(=O)NCCc3ccccc3)CC2)cc1	none (no result: mcGAS lum)
CCCc1nn2c(N)c(C=C3C=CC(=O)C=C3)c(=O)nc2s1	none (no result: mcGAS lum)
CCOC(=O)CCCSc1nnc(-c2cc(OC)cc(OC)c2)n1-c1ccc(C)cc1	none (no result: NPYLR7 agonist)
COc1c(F)ccc(C(=O)N(Cc2ccsc2)CC(C)C)c1F	none
COc1ccc(-n2ccnc2-c2ccc(C#CC(C)(C)O)cc2)cn1	NPYLR7 agonist 57 (no result: mcGAS lum)
O=C(CCl)Nc1ccc([N+](=O)[O-])cc1Cl	mcGAS lum 60
COCCn1c(C)cc(O)c(C(c2cccc(Cl)c2)N2CCC(C)CC2)c1=O (centres undefined)	none (no result: mcGAS lum)
CCC1CCC(NC(C)c2ccc(F)cc2)CC1 (centres undefined)	none (no result: mcGAS lum)
O=C1NC(=S)SC1=Cc1ccccc1Cl	hcGAS lum 56.2 (no result: mcGAS lum)
CC(C)CN(Cc1cnn(C)c1)C(=O)c1cc(=O)n(C)c(=O)n1C	none
CCCNc1ccccc1C(=O)N1CCN(C(=O)c2ccccc2)CC1	none (no result: mcGAS lum)
COC(=O)c1nc2n(n1)-c1ccccc1S(=O)(=O)N2	hcGAS lum 57.0 (no result: mcGAS lum)
Cc1cc(C=C2SC(N)=NC2=O)c(C)n1C1CC1	none (no result: mcGAS lum)
CCOC(=O)c1ccc(NC(=O)N2CCc3ccccc3C2c2ccccc2Cl)cc1 (centres undefined)	none
COCCN1C(=O)/C(=C/c2ccc(O)c(OC)c2)SC1=S	none (no result: mcGAS lum)
COc1ccc(Cn2nnnc2SCC(=O)N2CCNC2=O)cc1	none
CCCC1(c2ccccc2)NC(=O)N(Cc2cc3c(cc2Br)OCO3)C1=O (centres undefined)	none
Cc1cc(N)c2ccccc2[n+]1CCCCCCCCCC[n+]1c(C)cc(N)c2ccccc21	hcGAS lum 90.9!
CCCC(=O)NC(c1cccc([N+](=O)[O-])c1)c1ccc2cccnc2c1O (centres undefined)	none (no result: mcGAS lum)
O=c1cc(-c2ccccc2)[nH]n1-c1c(F)c(F)c(F)c(F)c1F	none
Cc1ccc(OCCNC(=O)N2CCN(S(=O)(=O)c3ccccc3Cl)CC2)c(C)c1	NPYLR7 agonist 46
Cc1onc(-c2ccccc2Cl)c1C(=O)N[C@H](c1nnc2c(C(F)(F)F)cccn12)C(C)C	none
O=C(COCc1ccccc1)Nc1cccc(-c2cccc(-c3ccc(F)cc3)n2)c1	none
O=C(NCC1CCC1)c1ccccc1C(=O)c1cccs1	none (no result: mcGAS lum)
COc1ccc(C(=O)N2CCN(C(C(=O)Nc3cc(OC)cc(OC)c3)C3CCCC3)CC2)cc1 (centres undefined)	none
O=C(c1ccc(Cl)cc1)N(CCN1CCOCC1)c1nc2c(F)cc(F)cc2s1	none (no result: mcGAS lum)
COc1ccccc1-c1cc(C(=O)NCCCN2CCOCC2)n2nc(-c3ccccc3)cc2n1	none (no result: NPYLR7 agonist)
CN1CC(=O)N2CCN(C(=O)CCn3nnc4ccccc43)CC2C1=O (centres undefined)	none (no result: mcGAS lum)
Nc1ncn([C@@H]2O[C@H](CO)[C@@H](O)[C@H]2O)c(=O)n1	NPYLR7 agonist 46!
Cn1cc(S(=O)(=O)Nc2ccc(F)cn2)nc1Cl	none (no result: mcGAS lum)
COc1ccc(-n2ccnc2-c2cccc(OC)c2OC)cn1	none
COc1cc(OC)cc(C(=O)N2CCN(C(C(=O)Nc3ccc(NC(C)=O)cc3)C3CCCC3)CC2)c1 (centres undefined)	NPYLR7 agonist 59.6
CC(C)S(=O)(=O)Oc1ccc(CN(Cc2ccco2)C(=O)c2cccc(F)c2)cc1	hcGAS lum 44.8
COc1ccc(/C=C2\SC(=S)N(c3ccc(C(=O)O)cc3)C2=O)cc1OC	none
CCOc1ccc2nc3cc(N)ccc3c(N)c2c1	hcGAS lum 98.8, NPYLR7 agonist 72.0 (no result: mcGAS lum)
CN(Cc1cc(C(C)(C)C)n[nH]1)c1nc(CCN)nc2ccccc12	none (no result: mcGAS lum, NPYLR7 agonist)
O=C1NC(=S)SC1=Cc1cccc(C(F)(F)F)c1	mcGAS lum 82
CC1(NS(=O)(=O)c2ccc3c(c2)CCCC3)CCS(=O)(=O)C1 (centres undefined)	none (no result: mcGAS lum)

Screens deposited in PubChem by Fisher Drug Discovery Resource Center.
